# According to PubChem BioAssay AID623868 (Vanderbilt High Throughput Screening Facility, 2012):
# In all, about 2,100 compounds went through this assay and about 760 (36%) were called active. These entries were drawn from the full list. Values without a mark were called inactive.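 The calls were made as follows: active = thallium-flux fluorescence traces judged by eye to show enhanced or reduced glutamate response, manual score 1 or -1, so both directions (some results past the limit were not filed as active); inactive = the rest, including fluorescent or raised-baseline compounds.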
# Assay: thallium influx changes without GIRK channels – cell-based, HEK-293 rmGlu8, no GIRK, thallium flux, counter-screen for GIRK activator project, confirmation (AID 623868);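 also: extra codes mark interference with 3 for fluorescent and 4 for baseline rise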
# Conditions: thallium flux fluorescence, at 10 µM, actives lie on both sides
row,SMILES,manual score
1,Cn1cccc1CNCCc1ccccc1,0
2,S=C1CN=C(c2ccccc2Cl)c2cc(Cl)ccc2N1,1 (active)
3,C=CCOC(=O)COc1cc(C)cc2oc(=O)c3c(c12)CCC3,-0.5
4,CCOC(=O)C(O)(c1ccc(N(CC)S(=O)(=O)c2ccc(C)cc2)cc1)C(F)(F)F (stereo not given),0
5,CCCCn1c(C)c(C(=O)OCC)c2c(CN3CCOCC3)c(O)ccc21,0
6,Cc1nn(C)cc1/C=C1/CC2C3CC=C4CC(O)CCC4(C)C3CCC2(C)C1=O (stereo not given),0
7,c1ccc2c(CNC3CCCCC3)c[nH]c2c1,0
8,CNC(=O)OCCc1nccn1C,0.5
9,Fc1ccc(NC2=NCCS2)cc1Cl,0
10,Cc1ccc(OCC(=O)NCCN2CCN(C(=O)COc3ccc(C)cc3)CC2)cc1,0
11,C/C(=N\Nc1ccccc1)c1c(O)n(C)c(=O)n(C)c1=O,0
12,CCN(CC)CCNCC(=O)Nc1ccc(Cl)cc1C(=O)c1ccccc1,0
13,S=C1CN=C(c2ccccc2)c2cc(Cl)ccc2N1,1 (active)
14,N=c1sc2c(n1Cc1ccccc1)CCCC2,0
15,CCN(c1ccc(C(O)(C(=O)OC)C(F)(F)F)cc1)S(=O)(=O)c1ccc(C)cc1 (stereo not given),0
16,Cc1ccc2nc(N3CCC(C(=O)N4CCC5(CC4)OCCO5)CC3)sc2c1,0
17,Nc1c(C(=O)OC2CCCCC2)c2nc3ccccc3nc2n1CC1CCCO1 (stereo not given),-0.5
18,COc1cc(-n2c(=S)[nH]c3ccccc3c2=O)c(Cl)cc1Cl,1 (active)
19,CC(C)CCn1c(=O)c(C(=O)Nc2ccccc2S(N)(=O)=O)c(O)c2ccccc21,0
20,Cc1ccccc1C1=NCC(=S)Nc2ccc(Cl)cc21,1 (active)
21,O=c1cc(C(F)(F)F)c2cc3c4c(c2o1)CCCN4CCC3,3
22,CC(C)Oc1cc(-n2c(=S)[nH]c3ccccc3c2=O)c(Cl)cc1Cl,1 (active)
23,O=C(c1ccccc1)c1cn(CC(=O)N2CCOCC2)c2ccccc12,-0.5
24,O=C(Nc1ccc(Cl)cc1)Nc1nccs1,0
25,O=C(Cc1ccccc1)N1CCN(C/C=C/c2ccccc2)CC1,0
